# Hits are enriched below; roughly 4.2% of the tested compounds scored in any of these assays.
# AHR activator: activates the human aryl hydrocarbon receptor | P35869 | AHR-responsive luciferase reporter cells, luminescence | activation, % at 5 µM | hit rate 2.5% among 320,000 | AID 2796; in the data active = activation above about 47%;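 note: 0% = vehicle wells and 100% = reference agonist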
# Target sequence (P35869 whole entry, looked up): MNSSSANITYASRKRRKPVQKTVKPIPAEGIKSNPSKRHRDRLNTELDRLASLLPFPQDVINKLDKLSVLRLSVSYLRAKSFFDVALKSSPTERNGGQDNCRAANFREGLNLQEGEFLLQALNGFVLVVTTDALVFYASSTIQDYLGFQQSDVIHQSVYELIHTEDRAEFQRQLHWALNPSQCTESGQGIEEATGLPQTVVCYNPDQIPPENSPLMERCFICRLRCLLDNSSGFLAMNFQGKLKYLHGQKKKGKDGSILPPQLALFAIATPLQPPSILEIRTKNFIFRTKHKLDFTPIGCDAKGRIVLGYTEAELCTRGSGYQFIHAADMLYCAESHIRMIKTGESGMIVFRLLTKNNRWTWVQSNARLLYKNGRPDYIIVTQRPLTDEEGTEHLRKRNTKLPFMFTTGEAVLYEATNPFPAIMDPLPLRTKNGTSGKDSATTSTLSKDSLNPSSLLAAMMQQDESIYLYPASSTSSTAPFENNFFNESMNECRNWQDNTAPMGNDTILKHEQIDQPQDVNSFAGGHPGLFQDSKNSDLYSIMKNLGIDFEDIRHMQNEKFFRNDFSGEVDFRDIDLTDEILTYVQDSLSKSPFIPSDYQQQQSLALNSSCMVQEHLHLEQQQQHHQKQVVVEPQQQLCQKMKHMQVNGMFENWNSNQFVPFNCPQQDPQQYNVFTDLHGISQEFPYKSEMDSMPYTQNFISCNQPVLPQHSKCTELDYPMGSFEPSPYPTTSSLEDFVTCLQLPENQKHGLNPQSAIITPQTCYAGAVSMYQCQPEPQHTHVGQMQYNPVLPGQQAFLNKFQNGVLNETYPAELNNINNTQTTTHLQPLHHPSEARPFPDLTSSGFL
# esBAF inh: SWI/SNF esBAF complex inhibition; mouse ES cells, Bmi1-luciferase knock-in reporter, 24 h; 100% = twice the neutral-well signal; hit rate 2% among 350,000; AID 602393; reporter increase, % at 12.5 µM; in the data active = activation above about 40%; inconclusive = no clear call, values can overlap the other calls;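 note: 0% = median of the plate's neutral control wells and 100% = double that signal; a rise in the Bmi1 reporter signal indicates esBAF inhibition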
# FXN GAA850 act: frataxin GAA850 promoter activation. hit rate 0.56% among 360,000. HEK293 lucGAA850 FXN promoter luciferase reporter, 24 h; percent of 10 µM SAHA response. activation, % at 6 µM;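 active = activation above the average of all compounds screened plus 3 SD, cutoff fixed separately per campaign, cut at about 7.5% in these data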;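 note: 0% = DMSO wells and 100% = 10 µM SAHA wells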
# Wnt act: activators of Wnt/beta-catenin signaling; hit rate 1.2% among 300,000; Wnt/beta-catenin reporter cell assay, activator, plate reader; activation, % at 9.35 µM; in the data active = activation above about 30%, passing the limit was not always enough; inconclusive = no clear call, values can overlap the other calls;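 note: 0% = neutral control wells and 100% = positive control wells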
# MITF TRPM1 HTS: MITF TRPM1 promoter activation in melanoma cells; SK-MEL-5 TRPM1-promoter luciferase, 24 h; % of positive control, neutral wells = 0; hit rate 0.75% among 300,000; activation, % at 12.5 µM;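 active = mean activation of at least 80% with every replicate also reaching 80%; inconclusive = mean reaches 80% but some replicate falls short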;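 note: 0% = neutral control wells and 100% = parthenolide positive control wells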
# Ring1 derepress: de-represses Ring1 in mouse ESCs, confirming esBAF inhibition. mouse ESC E14, Ring1 mRNA RT-qPCR fold change. AID 743176. fold change at 33 µM. 550 tested, under 10 active. shares compounds with esBAF inh;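 active = Ring1 gene expression raised more than 2-fold over untreated cells in both replicates at either tested dose; inconclusive = only one replicate above 2-fold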;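 note: Ring1 transcript normalised to actin housekeeping signal by TaqMan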
# Fgf4 repress: represses Fgf4 in mouse ESCs, confirming esBAF inhibition; shares compounds with esBAF inh; mouse ESC E14, Fgf4 mRNA qPCR fold change; hits give low values; Fgf4 expression fold change at 33 µM; hit rate 4% among 550; AID 743177;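 active = Fgf4 expression under 0.8 fold of control in both repeat measurements at one or both tested doses; inconclusive = under 0.8 fold in just a single repeat measurement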;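 note: Fgf4 transcript normalised to actin in duplex TaqMan qPCR; cells exposed to compound for 24 h before lysis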
# Bmi1 derepress: de-represses Bmi1 in mouse ESCs, confirming esBAF inhibition | AID 743180 | shares compounds with esBAF inh | 550 tested, under 10 active | fold change at 33 µM | mouse ESE14 ES cells, Bmi1 mRNA qPCR fold; hits give high values;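 active = Bmi1 expression fold change above 6 at either tested concentration, seen in replicate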;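 note: higher fold means more Bmi1 de-repression and stronger esBAF inhibition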
# A549 tox SP: kills or reduces viability of A549 cells | 550 tested, under 10 active | shares compounds with esBAF inh | A549 cytotoxicity, plate reader | cell viability change % (negative = cytotoxic), % at 25 µM, hits read low; call rule not given here
# HepG2 cytotox SP: kills or reduces viability of HepG2 cells. hit rate 4% among 550. HepG2 cytotoxicity, plate reader; hits give low values. shares compounds with esBAF inh. activity change, negative = inhibition, % at 25 µM; in the data active = activity change below about -50%
# HEK293 cytotox SP: kills or reduces viability of HEK293 cells. shares compounds with esBAF inh. hit rate 3% among 550. HEK293 cytotoxicity, plate reader. activity change, negative = inhibition, % at 25 µM, hits read low; in the data active = activity change below about -38%, passing the limit was not always enough
# Starred values were filed as active, the others as inactive; u = inconclusive; x = no result given.
SMILES,AHR activator,esBAF inh,FXN GAA850 act,Wnt act,MITF TRPM1 HTS,Ring1 derepress,Fgf4 repress,Bmi1 derepress,A549 tox SP,HepG2 cytotox SP,HEK293 cytotox SP
Cc1cc(C)c2nc(-c3ccccc3)ccc2c1,x,63*,x,14,x,0.93,u,1.6,-13,-17,-9
O=C(c1csc(Nc2ccccc2Cl)n1)N1CCCC1,9,54*,6,x,x,1.1,0.93,1.1,3,-35,-2
CC(C)CN1C(=O)c2ccc(NC(=O)c3cccs3)cc2C1=O,-1,63*,4,x,u,1.3,0.97,2.1,6,-4,-14
COc1ccc(S(=O)(=O)N(C)C[C@H]2Oc3c(NC(=O)c4cc(C)nn4C)cccc3C(=O)N([C@@H](C)CO)C[C@H]2C)cc1,x,-5,x,x,x,x,x,x,x,x,x
CN(C)C(=O)[C@@H]1[C@@H](CO)[C@@H]2Cn3c(ccc(C4=CCCC4)c3=O)[C@H]1N2S(=O)(=O)c1cn(C)cn1,x,-4,x,x,x,x,x,x,x,x,x
CC(C)CN1C(=O)c2ccc(C(=O)Nc3nccs3)cc2C1=O,3,63*,2,x,34,0.95,0.98,1.4,-14,-34,-19
O=C(N[C@@H]1CC[C@@H](CCNC(=O)C2CCOCC2)O[C@H]1CO)c1ccncc1,x,-3,x,x,x,x,x,x,x,x,x
O=C(Cn1cnc2ccccc2c1=O)c1ccc2c(c1)OCCO2,9,-4,4,-3,72,x,x,x,x,x,x
COc1ccc(-c2csc(C(O)c3ccc(F)cc3)n2)cc1 (stereo unspecified),x,60*,0,28,x,1.1,0.82,1.7,1,-9,3
CC(C)C(=O)N1CCN(c2nc3ccc(Cl)cc3s2)CC1,-5,80*,4,16,63,1.2,0.96,1.7,-1,19,-19
Fc1ccccc1NC(=S)N1CCC(c2ccccc2)C1 (stereo unspecified),2,82*,4,48*,109*,1.2,0.98,1.5,-14,3,-19
C[C@@H]1CN([C@H](C)CO)C(=O)c2cc(NS(=O)(=O)c3cccs3)ccc2O[C@@H](C)CCCCO[C@@H]1CN(C)CC1CCCCC1,x,3,x,x,x,x,x,x,x,x,x
Cc1ccc(-c2csc(NC(=O)CN3CCOCC3)n2)cc1,7,6,-3,-2,-3,x,x,x,x,x,x
COc1cc(CNc2ccc(N3CCN(C(C)=O)CC3)cc2)ccc1OCc1ccc(F)cc1,-1,58*,0,16,-31,2.2*,1.3,2.3,-5,-23,-29
O=c1cc(-c2ccncc2)oc2ccccc12,-7,-12,3,2,x,x,x,x,x,x,x
O=c1c(-c2ccc3c(c2)OCCO3)coc2cc(O)cc(O)c12,-2,11,5,x,x,x,x,x,x,x,x
O=C1/C(=C/c2cccc3ccccc23)CCCc2ccccc21,22,57*,-1,42*,52,1.2,1.1,1.2,-11,1,0
COCC(=O)N(C)C[C@@H]1Oc2cc(C#CCC3CCCC3)ccc2S(=O)(=O)N([C@@H](C)CO)C[C@H]1C,x,4,x,x,x,x,x,x,x,x,x
C=CCNc1oc(-c2ccc(OC)cc2)nc1C#N,11,79*,5,x,63,0.95,0.92,1.4,-2,10,-12
N/C(=N\OC(=O)CC1CCCCC1)c1ccccn1,1,82*,1,x,88*,1.4,u,1.6,-1,-24,8
CC(c1ccccc1)c1nnc(NC(=O)Nc2ccccc2F)s1 (stereo unspecified),x,80*,2,0,u,1.3,0.88,1.2,-8,-37,-2
CCn1c(COc2ccc(OC)cc2)nc2ccccc21,-10,61*,4,43*,59,1,0.96,1.4,-13,15,-9
COc1ccc(-c2cc(C(=O)NCc3cccnc3)no2)cc1,37,25,5,x,17,x,x,x,x,x,x
O=C(C[C@H]1C[C@@H]2c3cc(NC(=O)Nc4ccccc4F)ccc3O[C@@H]2[C@@H](CO)O1)NCc1ccccn1,x,2,x,x,x,x,x,x,x,x,x
Cc1ccc(NCSc2ccc(Cl)cc2)cc1,x,72*,1,16,50,0.96,1.1,1.5,-16,42,-2
SMILES,AHR activator,esBAF inh,FXN GAA850 act,Wnt act,MITF TRPM1 HTS,Ring1 derepress,Fgf4 repress,Bmi1 derepress,A549 tox SP,HepG2 cytotox SP,HEK293 cytotox SP
CC(=O)c1ccc(NC(=O)C2CC(=O)N(Cc3ccccc3)C2)cc1 (stereo unspecified),2,56*,-1,x,60,1.4,0.96,1.5,-11,-19,-11
COCCOc1ccc(C(F)(F)F)cc1NC(=O)c1ccc(C)cc1,36,x,3,-4,-6,x,x,x,x,x,x
Cc1ccc(NC(=O)OCCN2CCN(S(=O)(=O)c3ccc(C)cc3)CCC2=O)cc1,1,3,0,-2,-2,x,x,x,x,x,x
C[C@H](CO)N1C[C@H](C)[C@@H](CN(C)C(=O)c2cccnc2)Oc2cc(C#CC3(O)CCCC3)ccc2S1(=O)=O,x,6,x,x,x,x,x,x,x,x,x
Cc1cc(NC(=O)c2ccc3c(c2)OCO3)no1,36,x,1,x,13,x,x,x,x,x,x
COc1ccccc1C(=O)NCC(=O)Nc1ccc2c(c1)CCC2,70*,73*,2,23,u,0.86,0.97,1.3,-1,-8,0
CN(C)c1ccc(CN(C(=O)c2cc3ccccc3oc2=O)C2CCS(=O)(=O)C2)cc1 (stereo unspecified),4,70*,4,28,61,1.2,1,1.2,-2,-19,0
O=C(NC1CCC1)[C@@H]1[C@@H](CO)[C@@H]2Cn3c(ccc(-c4ccccc4)c3=O)[C@@H]2N1CCc1ccccc1,x,1,x,x,x,x,x,x,x,x,x
COc1cc(Cl)ccc1OCc1cc(C(=O)N(C)Cc2cccc3cnccc23)no1,-5,71*,1,11,45,1.2,1.1,1.5,-7,-13,-31
N/C(=N\OC(=O)COc1ccc(Br)cc1)c1ccncc1,5,6,2,-2,16,x,x,x,x,x,x
Cc1ccc(NC(=O)c2oc3ccccc3c2NC(=O)c2ccc3c(c2)OCO3)cc1,7,18,1,x,66,x,x,x,x,x,x
CC=Cc1ccc2n(c1=O)C[C@H]1[C@H](CO)[C@@H](C(=O)NCC3CC3)N(Cc3cccnc3)[C@@H]21 (mixture of isomers),x,1,x,x,x,x,x,x,x,x,x
COC(=O)c1ccc2[nH]c(C3(O)CCCCC3)c(C)c2c1,0,72*,6,u,83*,1.1,1.1,0.97,1,-56*,6
